Compounds with a hit are over-represented: about 6.9% of the library has one in this group of screens.
GRIN3A LBD mod: modulators (binders) of human NR3A ligand-binding domain; NR3A LBD differential scanning fluorimetry, Tm shift; 0% = protein alone, 100% = glycine-bound protein; Tm shift relative to glycine control, % at 25 µM; 2.5% of 340,000 active; AID 1259313;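 active means melting temperature shift of at least 10% of the positive control shift, at one fixed dose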
CSC inhib: blocks cancer stem cells. cancer stem cell-like cells viability, luminescence. inhibition, % at 7.5 µM. 1.1% of 300,000 active. AID 2717; in the data active means inhibition above about 75%; tested in HMLE shEcad cells
MPTP inh: permeability transition pore inhibition | isolated mouse mitochondria, Ca2+ swelling absorbance, 30 min | inhibition, % at 10 µM | 1.4% of 360,000 active;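 active means inhibition of 50% or more, scaled per plate between neutral and stimulator controls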;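 further: 0% = DMSO wells given calcium and 100% = 1 mM EGTA wells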
Mdm2-MdmX inh: human Mdm2/MdmX binding inhibition. O15151+Q00987. SaOS-2 split-luciferase Mdm2/MdmX complementation, luminescence. inhibition, % at 8 µM. 3% of 330,000 active. AID 485346;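 active means inhibition of at least 50% at 8 µM in the primary screen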
Target sequence (O15151 whole entry, looked up): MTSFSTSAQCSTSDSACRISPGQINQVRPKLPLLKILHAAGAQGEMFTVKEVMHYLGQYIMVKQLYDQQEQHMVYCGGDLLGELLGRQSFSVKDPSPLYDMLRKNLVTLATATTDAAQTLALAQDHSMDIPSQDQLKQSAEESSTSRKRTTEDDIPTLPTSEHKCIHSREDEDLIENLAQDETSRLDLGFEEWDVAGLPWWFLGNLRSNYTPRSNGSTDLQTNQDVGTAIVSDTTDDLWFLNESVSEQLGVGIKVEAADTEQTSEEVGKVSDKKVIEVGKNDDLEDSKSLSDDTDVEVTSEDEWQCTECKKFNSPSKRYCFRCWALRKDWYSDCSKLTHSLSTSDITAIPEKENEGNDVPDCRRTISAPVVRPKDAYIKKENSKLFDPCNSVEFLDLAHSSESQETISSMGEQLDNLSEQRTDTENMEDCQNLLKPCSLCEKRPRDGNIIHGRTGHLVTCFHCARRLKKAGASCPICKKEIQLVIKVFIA
Target sequence (Q00987 whole entry, looked up): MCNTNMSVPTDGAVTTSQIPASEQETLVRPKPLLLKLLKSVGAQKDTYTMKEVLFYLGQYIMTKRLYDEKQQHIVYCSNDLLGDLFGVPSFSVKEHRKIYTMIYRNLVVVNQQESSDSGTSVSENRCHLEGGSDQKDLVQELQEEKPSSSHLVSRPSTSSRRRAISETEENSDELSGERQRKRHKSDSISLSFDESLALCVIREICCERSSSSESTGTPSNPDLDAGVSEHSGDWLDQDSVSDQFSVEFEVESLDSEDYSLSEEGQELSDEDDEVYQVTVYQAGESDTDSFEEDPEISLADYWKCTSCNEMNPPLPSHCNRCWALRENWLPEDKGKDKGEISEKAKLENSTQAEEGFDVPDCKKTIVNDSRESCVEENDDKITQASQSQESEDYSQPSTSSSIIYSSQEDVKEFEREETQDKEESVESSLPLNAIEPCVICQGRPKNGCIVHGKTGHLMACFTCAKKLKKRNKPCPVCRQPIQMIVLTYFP
Beta apoptosis: beta cell apoptosis inhibition | INS-1E cytokine-induced death, ATP luminescence, 48 h; percent of positive-control rescue, neutral wells zero | protection from apoptosis, % (test concentration not listed) | 0.8% of 300,000 active;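 active means Every replicate reaches about 75%, or at least half do and their mean reaches it too, limit read from the data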;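 further: 0% = cytokine-treated negative control wells and 100% = positive control rescue; higher means more ATP so stronger rescue from cytokine killing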
SKKanGAS inh: inhibitors of SKKanGAS S. pyogenes growth in kanamycin (SK-promoter or general growth effect); BacTiter-Glo, 6 h; inhibition, % at 7.5 µM; 1.3% of 300,000 active; AID 1662;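 active means mean replicate score, as percent of positive control median, at least 50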;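 further: strain carries kanamycin resistance gene driven by streptokinase promoter and grows in 40 µg/ml kanamycin; loss of luminescence reflects streptokinase promoter inhibition or plain growth inhibition; 0% = median of DMSO wells and 100% = positive control at its reference dose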
MPTP counter: Rhodamine 123 counter-screen of mitochondrial pore hits | shares compounds with MPTP inh | isolated mitochondria, membrane potential, Rhodamine 123 fluorescence | inhibition, % at 10 µM | 78% of 5,000 active; in the data active means inhibition above about 22%;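 further: 0% = DMSO vehicle and 100% = positive control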
An asterisk follows results filed as active; ! = not active in a repeat.

`O=C(O)c1ccc(N2CC3CC(C2)c2cccc(=O)n2C3)c(NC(=S)Nc2ccc(Br)cc2)c1` (centres undefined) gave GRIN3A LBD mod 0.5, CSC inhib 25.0, MPTP inh 89.2*, Mdm2-MdmX inh 23.1, Beta apoptosis 0.8, SKKanGAS inh 25.3 and MPTP counter 93.0*.
For CC(=O)Nc1cccc(-c2csc(C(O)c3ccc(F)c(F)c3)n2)c1 (centres undefined) the results were MPTP inh 1.0.
For CCN(CC(=O)Nc1ccccc1C(F)(F)F)C(=O)CN1C(=O)NC2(CCCC2)C1=O the results were GRIN3A LBD mod -1.4, MPTP inh -0.8, Mdm2-MdmX inh -2.3, Beta apoptosis -3.5 and SKKanGAS inh -0.2.
COc1ccc(-c2cc(C(=O)Nc3cc(OC)cc(C(=O)Nc4cccc(C(F)(F)F)c4)c3)[nH]n2)cc1 was read as GRIN3A LBD mod 29.1*, CSC inhib 13.9, MPTP inh 54.9*!, Mdm2-MdmX inh 32.7, Beta apoptosis 18.4, SKKanGAS inh 22.7 and MPTP counter 55.8*.
Screening O=C(Nc1ncc([N+](=O)[O-])s1)c1cccc([N+](=O)[O-])c1 returned GRIN3A LBD mod -8.2, CSC inhib 54.5, MPTP inh 56.3*, Mdm2-MdmX inh 27.8, Beta apoptosis 54.9, SKKanGAS inh 0.5 and MPTP counter 78.8*.
For O=C(COc1ccc2ccccc2c1)Nc1ccc(Cc2ccncc2)cc1 the results were GRIN3A LBD mod -11.4, MPTP inh 94.5*, Mdm2-MdmX inh 13.6, SKKanGAS inh -3.1 and MPTP counter 88.2*.
For Cc1ccc(N2C(=O)c3ccccc3C2C(=O)c2cc(C)ccc2O)cc1 (centres undefined) the results were GRIN3A LBD mod 1.1, CSC inhib 15.5, MPTP inh 66.8*, Mdm2-MdmX inh -37.0, Beta apoptosis -2.1, SKKanGAS inh -3.5 and MPTP counter 70.5*.
Screening Cn1c(=O)n(C)c2cc(S(=O)(=O)NCCc3ccccc3)ccc21 returned GRIN3A LBD mod -0.4, CSC inhib 5.1, MPTP inh 59.2*, Mdm2-MdmX inh -10.8, Beta apoptosis -3.8, SKKanGAS inh 0.6 and MPTP counter 23.8*.
Screening CC1=NS(=O)(=O)NC(C)(C)C1 returned GRIN3A LBD mod 2.6 and MPTP inh -0.8.
O=C(Cn1nc(-c2cccc(Cl)c2)ccc1=O)Nc1ccc(C(=O)NC2CC2)cc1 was read as GRIN3A LBD mod -3.2, CSC inhib -5.7, MPTP inh -1.9, Mdm2-MdmX inh -3.1, Beta apoptosis -10.4 and SKKanGAS inh 4.2.
COc1cccc(-n2c(=O)n(Cc3ccccc3)c(=O)c3[nH]cnc32)c1 was read as GRIN3A LBD mod 1.5, CSC inhib 8.8, MPTP inh 2.7, Mdm2-MdmX inh 6.6, Beta apoptosis -2.2 and SKKanGAS inh 7.1.
CC(C)C[C@@H](CN1CCC[C@@H]1CN1C(=S)NC[C@@H]1Cc1ccccc1)N1C[C@H](Cc2ccc(O)cc2)N(CC2CCCCC2)C1=S was read as MPTP inh -2.6.
`CC/C(=N\Nc1ccnc2cc(Cl)ccc12)c1ccc(O)cc1` gave GRIN3A LBD mod 7.5, CSC inhib 48.6, MPTP inh 34.8, Mdm2-MdmX inh 36.8, Beta apoptosis -10.8 and SKKanGAS inh -2.2.
For O=c1c2[nH]c3ccccc3c2ncn1CCC1=CCCCC1 the results were GRIN3A LBD mod -1.9, CSC inhib 10.7, MPTP inh 0.9, Mdm2-MdmX inh -25.3, Beta apoptosis -2.8 and SKKanGAS inh -2.6.
`CCC(C)(C)C1CCC2(CC1)NC(=O)N(CC(=O)NC(C)CCc1ccccc1)C2=O` (centres undefined) gave GRIN3A LBD mod 2.1, MPTP inh 0.4 and Mdm2-MdmX inh 34.6.
O=C(CCc1ccccc1)NC(NC(=S)Nc1ccc(Cl)cc1)C(Cl)(Cl)Cl (centres undefined) was read as GRIN3A LBD mod 26.9*, MPTP inh 93.9*, Mdm2-MdmX inh 42.8, Beta apoptosis 23.3, SKKanGAS inh 22.2 and MPTP counter 82.4*.
Cc1c(C(=O)Nc2cccc(Cl)c2)c2ccccn2c1CCc1ccncc1 was read as GRIN3A LBD mod -7.1, MPTP inh 24.8 and SKKanGAS inh 4.1.
O=C(Cc1ccc(Cl)cc1Cl)Nc1ccc(OC(F)F)c(Cl)c1 was read as GRIN3A LBD mod 6.9, CSC inhib 19.6, MPTP inh 73.8*, Mdm2-MdmX inh 15.2, Beta apoptosis -3.2, SKKanGAS inh 7.1 and MPTP counter 84.4*.
Screening CCCOc1ccc(C(=O)C(CN2CCCC2)c2ccccc2)cc1 (centres undefined) returned GRIN3A LBD mod 2.2, CSC inhib 101.1*, MPTP inh 79.1*, Beta apoptosis -0.1, SKKanGAS inh -1.8 and MPTP counter -11.3.
For COc1ccc(C(=O)NC(C)Cc2c[nH]c3ccccc23)cc1 (centres undefined) the results were MPTP inh -1.8.
Screening CCOc1ccc2nc(N(CCN(C)C)C(=O)c3ccc4c(c3)CCCC4)sc2c1 returned GRIN3A LBD mod 3.7, CSC inhib -0.2, MPTP inh -0.2, Mdm2-MdmX inh -0.6, Beta apoptosis 3.1 and SKKanGAS inh -3.1.
COc1ccccc1CNC1CCCc2ccccc21 (centres undefined) was read as GRIN3A LBD mod 0.8, CSC inhib -11.1, MPTP inh 0.8, Mdm2-MdmX inh 0.1, Beta apoptosis -12.2 and SKKanGAS inh 1.3.
`CN(C)c1ccc(C=c2c3ccccc3n3c2cc(-c2ccccc2)[n+]3C)cc1` gave GRIN3A LBD mod -11.2, MPTP inh 58.2* and MPTP counter 75.0*.
`Cc1cc(Br)ccc1NC(=O)CCSc1ccccc1` gave GRIN3A LBD mod -2.2, CSC inhib 1.1, MPTP inh 6.7, Mdm2-MdmX inh -15.3, Beta apoptosis -9.1 and SKKanGAS inh -3.1.
`CN(C)c1ncc(CN2CCC(C(=O)Nc3ccc(-n4cccn4)cc3)CC2)s1` gave GRIN3A LBD mod 0.5, CSC inhib -9.9, MPTP inh -0.1, Mdm2-MdmX inh 7.6, Beta apoptosis 3.9 and SKKanGAS inh -2.5.
For CCOC(=O)c1ccc(N2CCN(c3ccc(F)cc3)CC2)c(NC(=O)Nc2cccc(OC)c2)c1 the results were GRIN3A LBD mod 1.9, MPTP inh 91.7*, Mdm2-MdmX inh -25.0, Beta apoptosis 8.4, SKKanGAS inh 13.5 and MPTP counter 83.9*.
`Cc1oc2c(cc(NS(=O)(=O)c3ccc(F)cc3)c3ccccc32)c1C(=O)O` gave GRIN3A LBD mod -10.4, MPTP inh 1.4, Mdm2-MdmX inh -13.7, Beta apoptosis -4.9 and SKKanGAS inh 25.9.
